The record followed here is PubChem BioAssay.

Usually inhibition stands for the drop in the measured response relative to a control, in per cent.

Unmarked numbers belong to inactive results. For some of these results: Entries with a potency or affinity are not part of this list. Calls of active or inactive are those of the source. Unless noted, no rule for the calls is given here.

A short description of assay [1]: antimalarial activity against Dd2 strain (AID 2302;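 active = growth inhibition above 50% at the single 2 µM test dose, taken to imply half-maximal potency below 2 µM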;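 also: 0% = DMSO untreated growth and 100% = chloroquine plus artemisinin killed control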). As to conditions: P. falciparum Dd2 in RBCs, LDH growth readout, 72 h; at 2 µM; active compounds read high.
Assay [2] is described as follows: human hepatoma cell viability loss – ATP luminescence, cytotoxicity control for P. falciparum antimalarial project, primary screen (AID 2303;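 active = inhibition above 50%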;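 also: 0% = DMSO wells and 100% = digitonin-killed cells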). The following applies: HepG2 viability, 24-48 h, at 10 µM, active compounds read high.
Assay [3] deals with L-lactate dehydrogenase (Plasmodium falciparum (isolate CDC / Honduras)) (UniProt Q27743). As to the kind of experiment: PfLDH activity inhibition – cell lysate, 3D7 strain, counter-screen for P. falciparum growth inhibition project (AID 2304).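 Also: 0% = vehicle and 100% = reference inhibitor.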 The following applies: P. falciparum 3D7 crude extract, LDH APAD/NBT absorbance; at 2 µM; active compounds read high.
L-lactate dehydrogenase (Plasmodium falciparum (isolate CDC / Honduras)), sequence (Q27743 whole entry, looked up): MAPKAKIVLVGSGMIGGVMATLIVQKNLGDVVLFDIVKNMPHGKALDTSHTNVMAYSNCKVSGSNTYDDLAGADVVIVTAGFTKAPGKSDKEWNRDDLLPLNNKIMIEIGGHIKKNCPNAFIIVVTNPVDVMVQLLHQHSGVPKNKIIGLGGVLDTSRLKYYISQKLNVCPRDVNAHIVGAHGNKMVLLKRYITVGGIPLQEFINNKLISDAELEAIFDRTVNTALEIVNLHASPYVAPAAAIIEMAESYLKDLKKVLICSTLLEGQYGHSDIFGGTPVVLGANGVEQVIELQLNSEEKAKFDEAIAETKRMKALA
Assay [4] in a line: inhibition of 3D7 malaria parasite growth – strain 3D7 (AID 2306).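 Also: 0% = DMSO wells and 100% = chloroquine plus artemisinin control wells.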 The following applies: P. falciparum 3D7 erythrocytic growth, LDH absorbance, 72 h; at 2 µM; active compounds read high.
The target of assay [5] is Calcium-dependent protein kinase 1 (Plasmodium falciparum (isolate 3D7)) (UniProt P62344). The experiment in a line: PfCDPK1 kinase inhibitors, biochemical, TCAMS library (AID 1159585; cut-off not given, nearly all actives have IC50 up to about 0.98 µM;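 also: inhibitors leave more ATP so luminescence rises with inhibition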). The following applies: recombinant PfCDPK1, Kinase-Glo ATP depletion luminescence. On the technique in general: Kinase-Glo measures the ATP left after a reaction by luminescence.
Calcium-dependent protein kinase 1 (Plasmodium falciparum (isolate 3D7)), sequence (P62344 whole entry, looked up): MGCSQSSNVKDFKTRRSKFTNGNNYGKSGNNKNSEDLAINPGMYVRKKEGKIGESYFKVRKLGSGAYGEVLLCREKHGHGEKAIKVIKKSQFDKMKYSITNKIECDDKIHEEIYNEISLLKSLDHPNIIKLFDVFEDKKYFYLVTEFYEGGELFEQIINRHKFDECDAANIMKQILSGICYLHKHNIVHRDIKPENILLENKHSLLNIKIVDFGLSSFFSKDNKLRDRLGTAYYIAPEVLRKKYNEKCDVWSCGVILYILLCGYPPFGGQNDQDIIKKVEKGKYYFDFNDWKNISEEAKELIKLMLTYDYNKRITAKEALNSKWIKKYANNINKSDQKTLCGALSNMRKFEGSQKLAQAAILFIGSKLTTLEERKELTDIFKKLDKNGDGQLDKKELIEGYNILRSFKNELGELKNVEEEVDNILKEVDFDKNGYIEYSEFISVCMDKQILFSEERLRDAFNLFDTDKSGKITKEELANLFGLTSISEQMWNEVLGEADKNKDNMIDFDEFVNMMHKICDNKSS
Assay [6] deals with Plasmodium falciparum protein kinase 6 (PK6, PF3D7_1337100) (UniProt Q8IDW1). The experiment in a line: PfPK6 kinase inhibitors, biochemical, TCAMS library (AID 1159586). The following applies: recombinant PfPK6, Kinase-Glo ATP depletion luminescence.
Plasmodium falciparum protein kinase 6 (PK6, PF3D7_1337100), sequence (Q8IDW1 1-305): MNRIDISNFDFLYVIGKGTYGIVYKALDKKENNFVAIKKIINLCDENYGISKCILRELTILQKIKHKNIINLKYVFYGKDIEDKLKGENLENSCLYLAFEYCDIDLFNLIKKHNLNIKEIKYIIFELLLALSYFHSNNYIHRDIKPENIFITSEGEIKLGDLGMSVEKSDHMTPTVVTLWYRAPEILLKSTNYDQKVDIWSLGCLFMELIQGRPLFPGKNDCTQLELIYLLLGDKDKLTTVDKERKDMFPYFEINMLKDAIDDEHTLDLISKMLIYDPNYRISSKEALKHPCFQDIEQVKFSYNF
Assay [7] has as its target Protein kinase 7 (PK7), Plasmodium falciparum 3D7 (PF3D7_0213400) (UniProt Q7YTF7). As to the kind of experiment: inhibition of Plasmodium PK7 catalytic activity – biochemical, TCAMS antimalarial set, Kinase-Glo luminescence (AID 1159587). As to conditions: recombinant PfPK7, Kinase-Glo ATP depletion luminescence.
The target in assay [8] is Calcium-dependent protein kinase 4 (Plasmodium falciparum (isolate 3D7)) (UniProt Q8IBS5). As to the kind of experiment: PfCDPK4 kinase inhibitors, biochemical, TCAMS library (AID 1159588; cut-off not given, nearly all actives have IC50 up to about 0.91 µM). As to conditions: recombinant PfCDPK4, Kinase-Glo ATP depletion luminescence.
Calcium-dependent protein kinase 4 (Plasmodium falciparum (isolate 3D7)), sequence (Q8IBS5 whole entry, looked up): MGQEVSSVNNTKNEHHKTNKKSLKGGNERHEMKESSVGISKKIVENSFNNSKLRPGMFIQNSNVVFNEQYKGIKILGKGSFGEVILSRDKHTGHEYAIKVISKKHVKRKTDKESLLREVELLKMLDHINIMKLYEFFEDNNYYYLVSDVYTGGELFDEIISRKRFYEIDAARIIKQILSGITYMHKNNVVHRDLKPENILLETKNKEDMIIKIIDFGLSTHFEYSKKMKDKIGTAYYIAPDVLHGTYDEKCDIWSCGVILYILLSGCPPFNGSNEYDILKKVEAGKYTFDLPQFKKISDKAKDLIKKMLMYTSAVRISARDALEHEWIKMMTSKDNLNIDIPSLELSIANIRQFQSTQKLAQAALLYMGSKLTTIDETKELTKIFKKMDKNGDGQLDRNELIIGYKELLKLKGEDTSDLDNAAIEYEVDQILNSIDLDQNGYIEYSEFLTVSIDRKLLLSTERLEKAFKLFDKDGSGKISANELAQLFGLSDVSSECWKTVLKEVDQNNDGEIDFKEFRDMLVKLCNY

Protein kinase 7 (PK7), Plasmodium falciparum 3D7 (PF3D7_0213400), sequence (Q7YTF7 1-343): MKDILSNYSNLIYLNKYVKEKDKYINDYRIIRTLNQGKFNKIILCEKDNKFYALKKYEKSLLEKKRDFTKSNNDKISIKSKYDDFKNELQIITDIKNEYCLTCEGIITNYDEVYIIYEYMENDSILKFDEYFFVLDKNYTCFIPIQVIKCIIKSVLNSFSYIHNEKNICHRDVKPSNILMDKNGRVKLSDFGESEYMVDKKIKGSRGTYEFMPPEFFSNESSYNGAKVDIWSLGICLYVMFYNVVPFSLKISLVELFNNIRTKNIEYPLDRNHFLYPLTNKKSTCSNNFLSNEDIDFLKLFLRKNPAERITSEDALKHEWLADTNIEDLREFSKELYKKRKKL

With `CN(C)C(=O)CC(=O)NCc1cccc(Cl)c1`, the growth inhibition is 3% in assay [1] and 99% (active) in assay [4]. The inhibition in assay [2] was 4%; in assay [3] it was 3%. Besides, the result in assay [5], in assay [6], in assay [7] and in assay [8] was inactive.
As for `Cc1cc2nc(-c3ccc(C(=O)NC4CCN(Cc5ccccc5)CC4)s3)[nH]c2cc1C`, the growth inhibition was 82% (active) in assay [1] and 99% (active) in assay [4]. Also, the values for the inhibition in assay [2] and in assay [3] were 33% and 1%, respectively. For the same molecule, the outcome in assay [5], in assay [6], in assay [7] and in assay [8] was inactive.
`CC(C)CC(=O)N1CCNC[C@@H]1C(=O)NCCSCc1c(F)cccc1Cl`: the growth inhibition in assay [1] was 3%; in assay [4], 86% (active). Further, the inhibition in assay [2] is 1%; in assay [3], 0%. Further, the outcome in assay [5], in assay [6], in assay [7] and in assay [8] was inactive.
Take `CN1CCCC(CN2CCN(Cc3ccc(-c4ccc(-c5nc6ccccc6[nH]5)s4)cc3)CC2)C1` (stereo not given): the growth inhibition in assay [1] and in assay [4] was 100% (active) in each case. For the same molecule, the inhibition in assay [2] is 57% (active); in assay [3], -8%. Besides, the outcome in assay [5], in assay [6], in assay [7] and in assay [8] was inactive.
Consider `Cc1nnsc1C(=O)Nc1cccc(-c2cccc(-c3nc4ccc(C(F)(F)F)cc4[nH]3)c2)c1`, for which the growth inhibition in assay [1] was 100% (active); in assay [4], 101% (active). For the same molecule, the results for the inhibition in assay [2] and in assay [3] were 70% (active) and 1%, respectively. Besides, the result in assay [5], in assay [6], in assay [7] and in assay [8] was inactive.
On to `O=C(NCCN1CCCC1)c1cccc(-c2ccc(-c3nc4ccc(C(F)(F)F)cc4[nH]3)cc2)c1`, for which the results for the growth inhibition in assay [1] and in assay [4] were 99% (active) and 101% (active), respectively. The inhibition in assay [2] was 34%; in assay [3] it was -3%. Besides, the outcome in assay [5], in assay [6], in assay [7] and in assay [8] was inactive.
As for `COc1cc(C(C)C)nc2ccc(NC(=O)c3ccc(C(=O)Nc4ccc5nc(C(C)C)cc(OC)c5c4)cc3)cc12`, the growth inhibition in assay [1] was 72% (active); in assay [4] it was 95% (active). Besides, the inhibition in assay [2] was 39%; in assay [3] it was 0%. The outcome in assay [5], in assay [6], in assay [7] and in assay [8] was inactive.
With `N#Cc1ccc2c(c1)CCN(CCC1CCC(NC(=O)/C=C/c3cnc4ccccc4c3)CC1)CC2` (stereo not given), the growth inhibition is 21% in assay [1] and 87% (active) in assay [4]. Moreover, the inhibition in assay [2] is 22%; in assay [3], -1%. Besides, the result in assay [5], in assay [6], in assay [7] and in assay [8] was inactive.
As for `COC(=O)C(C)(C)Cc1c(SC(C)(C)C)c2cc(C(C)C)ccc2n1Cc1ccc(Cl)cc1`, the growth inhibition in assay [1] and in assay [4] was 96% (active) each time. Also, the inhibition in assay [2] is -9%; in assay [3] it was 0%. In addition, the result in assay [5], in assay [6], in assay [7] and in assay [8] was inactive.
For the molecule `COc1cc2nc(N3CCC(CNC(=O)c4ccc(-c5ccc(-c6noc(C)n6)cc5)cc4)CC3)nc(N)c2cc1OC`, the growth inhibition in assay [1] is 100% (active); in assay [4], 98% (active). The inhibition in assay [2] was 96% (active); in assay [3], 1%. The result in assay [5], in assay [6], in assay [7] and in assay [8] was inactive.
Regarding `CC(C)CCNCC(O)Cn1c2ccc(Cl)cc2c2cc(Cl)ccc21` (stereo not given), the growth inhibition in assay [1] and in assay [4] was 99% (active) each time. The inhibition in assay [2] was 36%; in assay [3] it was 3%. For the same molecule, the result in assay [5], in assay [6], in assay [7] and in assay [8] was inactive.
With `COc1ccc2nc(C)cc(N/N=C/C=C/c3ccccc3)c2c1`, the growth inhibition in assay [1] and in assay [4] was 100% (active) throughout. Also, the inhibition was 27% in assay [2] and 0% in assay [3]. Also, the outcome in assay [5], in assay [6], in assay [7] and in assay [8] was inactive.
In the case of `Cc1ccc(OCCCCONC(=O)c2ccccc2)cc1`, the growth inhibition in assay [1] is 1%; in assay [4], 96% (active). For the same molecule, the values for the inhibition in assay [2] and in assay [3] were 6% and -2%, respectively. Besides, the outcome in assay [5], in assay [6], in assay [7] and in assay [8] was inactive.
With `Cc1ccc(C)c2sc(N3CCN(C(=O)c4ccc([N+](=O)[O-])o4)CC3)nc12`, the growth inhibition in assay [1] was 89% (active); in assay [4] it was 96% (active). Further, the inhibition in assay [2] was -2%; in assay [3], 2%. Further, the outcome in assay [5], in assay [6], in assay [7] and in assay [8] was inactive.
`COc1ccc(CN2CCN(Cc3cc(Cl)ccc3O)CC2CCO)c(C)c1C` (stereo not given): the growth inhibition in assay [1] was 76% (active); in assay [4] it was 94% (active). The inhibition in assay [2] was 1%; in assay [3], 3%. Moreover, the result in assay [5], in assay [6], in assay [7] and in assay [8] was inactive.
In the case of `CCNc1cc(C(=O)N[C@@H](Cc2cccc(Cl)c2)[C@H](O)CNC(C)CCCC(C)C)cc(N2CCCCS2(=O)=O)c1` (stereo not given in full), the growth inhibition in assay [1] is 78% (active); in assay [4], 98% (active). In addition, the inhibition is 7% in assay [2] and -1% in assay [3]. The result in assay [5], in assay [6], in assay [7] and in assay [8] was inactive.
Turning to `CCN(CC)C(=O)C(=O)c1c[nH]c2ccc(Cl)cc12`, the growth inhibition in assay [1] and in assay [4] was 96% (active) in each case. The inhibition is 1% in assay [2] and 0% in assay [3]. Also, the outcome in assay [5], in assay [6], in assay [7] and in assay [8] was inactive.
As for `COc1ccc(NC(=O)[C@H](Cc2ccccc2)Nc2cc(C)nc(NCCc3cccs3)n2)cc1`, the figures for the growth inhibition in assay [1] and in assay [4] were 83% (active) and 100% (active), respectively. Further, the inhibition in assay [2] was 12%; in assay [3], -2%. Further, the outcome in assay [5], in assay [6], in assay [7] and in assay [8] was inactive.
For the molecule `C=CCn1c(SCC(=O)Nc2cc(C)ccc2OC)nc2sc(C)cc2c1=O`, the growth inhibition in assay [1] is 86% (active); in assay [4], 100% (active). The results for the inhibition in assay [2] and in assay [3] were 6% and -5%, respectively. The result in assay [5], in assay [6], in assay [7] and in assay [8] was inactive.
With `Cc1c(C(=O)Nc2cc(Sc3ccc(F)cc3)cc([N+](=O)[O-])c2)sc2ncn(Cc3cccc(F)c3)c(=O)c12`, the values for the growth inhibition in assay [1] and in assay [4] were 53% (active) and 100% (active), respectively. Moreover, the inhibition was -1% in assay [2] and 5% in assay [3]. The result in assay [5], in assay [6], in assay [7] and in assay [8] was inactive.
